In PubChem BioAssay (NCI):
This is part of a sample that, as a whole, favours compounds with a hit. Of some 79,000 tested, about 15% had one in any assay. Calls of active or inactive are those of the source. Rule as the data show it: active = growth inhibition above about 70%; inactive = the rest.

What was measured:
[1] = NCI Yeast Anticancer Drug Screen. Data for the mec2-1 strain (AID 157); conditions: S. cerevisiae mec2-1 strain, active compounds read high
In short: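 Cells of the genetically defined mec2-1 yeast strain are incubated with test compound. Inhibition of growth is calculated against vehicle-treated controls.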

[2] = NCI Yeast Anticancer Drug Screen. Data for the rad14 strain (AID 159);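 also: 0% = growth of vehicle-treated control cultures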; conditions: S. cerevisiae rad14 strain growth inhibition, active compounds read high
In short: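 Growth inhibition vs vehicle controls; genetically altered yeast strain (DNA damage repair defect) treated with test compounds.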

[3] = NCI Yeast Anticancer Drug Screen. Data for the sgs1 mgt1 strain (AID 161);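 also: 0% = growth of cultures given vehicle only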; conditions: S. cerevisiae sgs1 mgt1 strain, active compounds read high
In short: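 Mutant yeast exposed to compound; growth scored against vehicle-only wells.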

[4] = NCI Yeast Anticancer Drug Screen. Data for the CLN2oe strain (AID 163);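 also: 0% = growth of vehicle-only control cultures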; conditions: S. cerevisiae CLN2oe strain, active compounds read high
In short: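 Strain altered in cell-cycle control, incubated with compound; growth compared to solvent-treated controls.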

[5] = NCI Yeast Anticancer Drug Screen. Data for the bub3 strain (AID 167); conditions: S. cerevisiae bub3 mutant strain, active compounds read high
In short: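 Readout: yeast growth inhibition, expressed relative to vehicle-only wells. The test organism is a mutant strain from a panel with lesions in DNA repair or checkpoint genes.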

[6] = NCI Yeast Anticancer Drug Screen. Data for the wt2 strain (AID 169);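 also: 0% = growth of vehicle-treated yeast cultures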; conditions: S. cerevisiae wt2 strain growth inhibition, active compounds read high
In short: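 Steps: yeast strain treated with compound; growth recorded; inhibition calculated relative to cultures given vehicle alone.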

[7] = NCI Yeast Anticancer Drug Screen. Data for the mlh1 strain (AID 171);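 also: 0% = growth of vehicle-treated control cultures of the same strain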; conditions: S. cerevisiae mlh1 strain growth inhibition, active compounds read high
In short: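 Yeast screen: mutant strain plus compound, growth scored against vehicle control wells.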

[8] = NCI Yeast Anticancer Drug Screen. Data for the mlh1 rad18 strain (AID 175); conditions: S. cerevisiae mlh1 rad18 strain growth inhibition, active compounds read high
In short: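 Compound-treated yeast growth, normalised to vehicle controls. Strain bears defined DNA repair mutations.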

[9] = NCI Yeast Anticancer Drug Screen. Data for the rad18 strain (AID 177); conditions: S. cerevisiae rad18 mutant growth inhibition, active compounds read high
In short: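 Inhibition values reflect reduced yeast growth compared with vehicle-treated controls, using a strain engineered with a DNA damage repair defect.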

[10] = NCI Yeast Anticancer Drug Screen. Data for the rad52 strain (AID 147);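 also: 0% = growth of vehicle-treated control cultures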; conditions: S. cerevisiae rad52 mutant growth inhibition, active compounds read high
In short: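 Genetically altered yeast (DNA damage repair defect) treated with compound; inhibition calculated relative to vehicle.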

[11] = NCI Yeast Anticancer Drug Screen. Data for the wt1 strain (AID 149);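 also: 0% = growth of vehicle-treated wt1 cultures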; conditions: S. cerevisiae wt1 strain (SPY 50644) growth inhibition, active compounds read high
In short: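 Growth inhibition read against vehicle controls after compound exposure of the wt1 yeast strain.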

[12] = NCI Yeast Anticancer Drug Screen. Data for the rad50EPP+ strain (AID 151);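 also: 0% = growth of vehicle-treated control cultures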; conditions: S. cerevisiae rad50 mutant strain, active compounds read high
In short: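 Strain rad50EPP+; compound exposure; % growth inhibition vs vehicle.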

[13] = NCI Yeast Anticancer Drug Screen. Data for the mgt1 strain (AID 153); conditions: S. cerevisiae mgt1 mutant growth inhibition, active compounds read high
In short: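 Read-out: yeast growth inhibition vs vehicle control. Strain mgt1, drawn from a panel altered in DNA damage repair or cell cycle control.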

[14] = NCI Yeast Anticancer Drug Screen. Data for the rad50 strain (AID 155);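 also: 0% = growth of vehicle-only cultures of the same strain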; conditions: S. cerevisiae rad50 strain growth inhibition, active compounds read high
In short: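 Readout: growth inhibition relative to vehicle-treated cultures. Compound exposure was carried out in a genetically defined yeast strain deficient in DNA damage repair.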

[15] = NCI Yeast Anticancer Drug Screen. Data for the cln2 rad14 strain (AID 165);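 also: 0% = growth equal to vehicle treated cultures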; conditions: S. cerevisiae cln2 rad14 strain, active compounds read high
In short: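 The screen exposed genetically defined yeast (cln2 rad14) to test compounds and scored growth inhibition relative to vehicle-treated controls.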

[16] = NCI Yeast Anticancer Drug Screen. Data for the sgs1 strain (AID 173);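 also: 0% = growth of vehicle-only control cultures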; conditions: S. cerevisiae sgs1 mutant, active compounds read high
In short: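 Inhibition of yeast growth served as the measure. The mutant strain was treated with each compound, and growth was normalised to cultures receiving vehicle alone.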

[17] = at 5.0 µM (retest, dose inferred, filed as 0.5)
[18] = at 50.0 µM (retest, dose inferred, filed as 5.0)

Measured: growth inhibition

Cc1cc(Cl)ccc1NC(=O)/C(Cl)=C1/Sc2ccccc2NC1=O
inactive: [1]; [17] 24% | [1]; at 11.0 µM -6% | [1]; at 33.0 µM -5% | [1]; [18] 62% | [1]; at 50.0 µM 56.9% | [1]; at 100.0 µM 16% | [2]; at 1.2 µM 1% | [2]; at 3.7 µM 4% | [2]; at 11.0 µM 5% | [2]; at 33.0 µM 4% | [2]; at 100.0 µM 2% | [3]; [17] 36% | [3]; at 50.0 µM 68.5% | [4]; at 1.2 µM -8% | [4]; at 3.7 µM -1% | [4]; at 11.0 µM -6% | [4]; at 33.0 µM -7% | [4]; at 100.0 µM -14% | [5]; at 1.2 µM -2% | [5]; at 3.7 µM -2% | [5]; [17] 35% | [5]; at 11.0 µM -3% | [5]; at 33.0 µM -4% | [5]; at 50.0 µM 20.2% | [5]; at 100.0 µM 7% | [6]; at 1.2 µM -2% | [6]; at 3.7 µM 7% | [6]; at 11.0 µM -2% | [6]; at 33.0 µM -2% | [6]; at 100.0 µM 2% | [7]; at 1.2 µM -1% | [7]; at 3.7 µM -3% | [7]; at 11.0 µM -3% | [7]; at 33.0 µM -5% | [7]; at 100.0 µM 0% | [8]; [17] 35% | [8]; at 50.0 µM 69.2% | [9]; at 1.2 µM 0% | [9]; at 3.7 µM 3% | [9]; at 11.0 µM 4% | [9]; at 33.0 µM 6% | [9]; at 100.0 µM 45%
active: [3]; [18] 91% | [5]; [18] 91% | [8]; [18] 80%

COc1cc2c(cc1C[N+](C)(C)CSc1ccccc1)-c1ccccc1CC2
active: [10]; at 11.0 µM 79% | [10]; at 33.0 µM 99% | [10]; at 100.0 µM 99% | [11]; at 33.0 µM 98% | [11]; at 100.0 µM 98% | [13]; at 33.0 µM 98% | [13]; at 100.0 µM 99% | [14]; at 11.0 µM 76% | [14]; at 33.0 µM 98% | [14]; [18] 98% | [14]; at 50.0 µM 99% | [14]; at 100.0 µM 99% | [1]; at 11.0 µM 80% | [1]; at 33.0 µM 98% | [1]; [18] 99% | [1]; at 50.0 µM 99.3% | [1]; at 100.0 µM 96% | [2]; at 33.0 µM 98% | [2]; at 100.0 µM 98% | [3]; [18] 99% | [3]; at 50.0 µM 99.2% | [4]; at 11.0 µM 70% | [4]; at 33.0 µM 98% | [4]; at 100.0 µM 99% | [15]; [18] 99% | [15]; at 50.0 µM 99.3% | [5]; at 11.0 µM 78% | [5]; at 33.0 µM 98% | [5]; [18] 98% | [5]; at 50.0 µM 99.5% | [5]; at 100.0 µM 99% | [6]; at 11.0 µM 96% | [6]; at 33.0 µM 98% | [6]; at 100.0 µM 99% | [7]; at 33.0 µM 98% | [7]; at 100.0 µM 98% | [16]; at 33.0 µM 97% | [16]; at 100.0 µM 99% | [8]; [18] 99% | [8]; at 50.0 µM 99.3% | [9]; at 11.0 µM 77% | [9]; at 33.0 µM 99% | [9]; at 100.0 µM 99%
inactive: [10]; at 1.2 µM -12% | [10]; at 3.7 µM -8% | [11]; at 1.2 µM -17% | [11]; at 3.7 µM -14% | [11]; at 11.0 µM 29% | [12]; at 1.2 µM 3% | [12]; at 3.7 µM 20% | [12]; at 11.0 µM 19% | [12]; at 33.0 µM 20% | [12]; at 100.0 µM 43% | [13]; at 1.2 µM 7% | [13]; at 3.7 µM 15% | [13]; at 11.0 µM 30% | [14]; at 1.2 µM -7% | [14]; at 3.7 µM 8% | [14]; [17] 11% | [1]; at 1.2 µM -6% | [1]; at 3.7 µM 6% | [1]; [17] 3% | [2]; at 1.2 µM -12% | [2]; at 3.7 µM -10% | [2]; at 11.0 µM 64% | [3]; [17] -1% | [4]; at 1.2 µM -17% | [4]; at 3.7 µM 6% | [15]; [17] -3% | [5]; at 1.2 µM 17% | [5]; at 3.7 µM -4% | [5]; [17] 1% | [6]; at 1.2 µM 13% | [6]; at 3.7 µM 21% | [7]; at 1.2 µM 6% | [7]; at 3.7 µM 16% | [7]; at 11.0 µM 35% | [16]; at 1.2 µM 2% | [16]; at 3.7 µM 8% | [16]; at 11.0 µM 36% | [8]; [17] -5% | [9]; at 1.2 µM 9% | [9]; at 3.7 µM 12%
